Experiment [1] can be described thus: qHTS assay to identify small molecule agonists of the vitamin D receptor (VDR) signaling pathway - cell viability counter screen (AID 743224). Also: nearly all actives have a fitted effect of over 50% in size. Also: potency is read from the fitted curve at half-maximal effect. As to activity change, negative = cytotoxicity: series mostly up to about 63 µM; % is scaled to controls: 0 for no effect and ±100 for the full control effect. Put shortly:
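Viability is measured in the same wells as the VDR-bla reporter assay: after 16 h compound treatment and 2 h substrate loading, CellTiter-Glo is added and luminescence read 30 min later.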
In general terms: qHTS replaces the single test concentration by a dilution series.

Experiment [2] can be described thus: qHTS assay to identify small molecule antagonists of the vitamin D receptor (VDR) signaling pathway - cell viability counter screen (AID 743225). Also: nearly all actives have a fitted effect of over 50% in size. Also: potency is read from the fitted curve at half-maximal effect. As to viability change, negative = cytotoxic: % is scaled to controls: 0 for no effect and ±100 for the full control effect. Put shortly:
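Same-well multiplex: following 16 h treatment of HEK 293T cells carrying a UAS-driven beta-lactamase reporter with compound and agonist (3 nM final), and a 2 h FRET substrate step, CellTiter-Glo was added and luminescence read after 30 min.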

Experiment [3] is described as follows: qHTS assay to identify small molecule agonists of the endoplasmic reticulum stress response signaling pathway (AID 1159516; active = well fitted activation curve with a large enough effect in the signal ratio in the repeat runs, not every such curve was filed as active; the % refers to the signal ratio; also: % is scaled to controls: 0 for no effect and ±100 for the full control effect). Summed up:
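Tox21 10K library screened in quantitative HTS format on ESRE-bla HeLa cells, a beta-lactamase reporter under ER stress response element control; 5 hr treatment, FRET read.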

Experiment [4] in a line: qHTS assay to identify small molecule agonists of the endoplasmic reticulum stress response signaling pathway - cell viability counter screen (AID 1159517; calls by dose curve; also: series mostly up to about 61 µM; % is scaled to controls: 0 for no effect and ±100 for the full control effect; nearly all actives have a fitted effect of over 50% in size). Summed up:
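Luminescence readout: CellTiter-Glo, 30 min RT, same wells as the ESRE-bla reporter read. HeLa ESRE-bla, 1,500 cells/well, o/n 37 C; cpd 5 hr 37 C/5% CO2.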

Experiment [5] in a line: qHTS assay to identify small molecule antagonists of the retinoid-related orphan receptor gamma (ROR-gamma) signaling pathway - cell viability counter screen (AID 1159520). Also: nearly all actives have a fitted effect of over 50% in size. Also: potency is read from the fitted curve at half-maximal effect. Summed up: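 Tet-on ROR gamma CHO cells (1,000/well) were plated 4 hr, given compounds in DMSO for 2 hr at 37 C, then induced with 1 uM final doxycycline for 16 hr. Viability was read as ATP by CellTiter-Glo luminescence after 30 min.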

Experiment [6] addresses Nuclear receptor ROR-gamma (Homo sapiens) (UniProt P51449). The experiment can be described thus: qHTS assay to identify small molecule antagonists of the retinoid-related orphan receptor gamma (ROR-gamma) signaling pathway (AID 1159521; also: nearly all actives have a fitted effect of over 50% in size; also: potency is read from the fitted curve at half-maximal effect). Summed up: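 Inducible-expression reporter assay: doxycycline (1 uM final) switched on RORγ in CHO cells bearing a ROR response element-luciferase construct, with test compounds present from 2 h beforehand. Decreased luminescence after 16 h defined antagonist activity.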

Experiment [7] is described as follows: qHTS assay to identify small molecule agonists of the AP-1 signaling pathway - cell viability counter screen (AID 1159525; calls by dose curve; also: nearly all actives have a fitted effect of over 55% in size; also: potency is read from the fitted curve at half-maximal effect). Summed up: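 ME-180 AP-1-bla, 2500 cells/well, Opti-MEM + 0.5% dialyzed FBS; overnight 37 °C; cpd 15-pt titration, 5 h 37 °C; CellTiter-Glo 30 min RT; luminescence read; normalised to TOAB and DMSO controls.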
For experiment [8], the target named is Retinoic acid receptor RXR-alpha (Homo sapiens) (UniProt P19793). The experiment in a line: qHTS assay to identify small molecule agonists of the RXR signaling pathway (AID 1159527; calls by dose curve; also: % is scaled to controls: 0 for no effect and ±100 for the full control effect; nearly all actives have a fitted effect of over 35% in size). Summed up: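 Compounds in DMSO were added to RXR-alpha-UAS-bla HEK 293T cells kept in 2% charcoal-stripped serum, and incubated 16 hr at 37 C with 5% CO2. Reporter signal came from a 2 hr B/G FRET substrate step.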

A short description of experiment [9]: qHTS assay to identify small molecule agonists of the RXR signaling pathway - cell viability counter screen (AID 1159529). Also: nearly all actives have a fitted effect of over 50% in size. Also: potency is read from the fitted curve at half-maximal effect. Summed up: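 Counter screen: CellTiter-Glo luminescence. Cells: RXR-alpha-UAS-bla HEK 293T. Medium: 2% charcoal-stripped FBS. Treatment: 16 h, 37 C. Reagent incubation: 30 min, RT.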
Experiment [10] is described as follows: qHTS assay to identify small molecule agonists of the AP-1 signaling pathway (AID 1159526; calls by dose curve; also: % is scaled to controls: 0 for no effect and ±100 for the full control effect).

Values joined by “and” are separate entries in the source; they are usually repeats but may differ in a detail not shown here. Equal entries are not always repeated. Records with an inconclusive call do not appear. More than one record can exist for a structure, and the calls need not agree. Active and inactive are the calls of the source. Unless noted, calls follow the shape of the dose curve; as a rule, active = well fitted curve in the direction sought with a large enough effect in the repeat runs; inconclusive = weak or mixed curves; inactive = no such curve, though single readings can be large; an effect the other way counts as inactive or inconclusive.

Retinoic acid receptor RXR-alpha (Homo sapiens), sequence (P19793 whole entry, looked up): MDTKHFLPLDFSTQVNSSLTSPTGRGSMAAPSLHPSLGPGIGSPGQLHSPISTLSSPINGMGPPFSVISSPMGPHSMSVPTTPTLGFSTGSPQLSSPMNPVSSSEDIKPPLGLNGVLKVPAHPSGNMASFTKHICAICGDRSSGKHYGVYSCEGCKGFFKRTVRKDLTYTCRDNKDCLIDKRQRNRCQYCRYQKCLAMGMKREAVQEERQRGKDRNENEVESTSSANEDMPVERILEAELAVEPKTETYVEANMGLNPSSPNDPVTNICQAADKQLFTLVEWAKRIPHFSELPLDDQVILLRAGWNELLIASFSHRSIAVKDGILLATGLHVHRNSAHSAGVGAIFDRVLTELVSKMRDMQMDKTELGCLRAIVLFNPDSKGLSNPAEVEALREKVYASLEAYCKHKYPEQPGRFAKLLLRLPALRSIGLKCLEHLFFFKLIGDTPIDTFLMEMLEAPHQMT

`CCCN(CCc1cccs1)[C@H]1CCc2c(O)cccc2C1`: the Potency entry in experiment [1], in experiment [2], in [3], in [4], in experiment [5] and in experiment [6] was “inactive” throughout. The Potency entry in [7] and in experiment [8] was “inactive” in each case.

For `N[C@@H](CSSC[C@H](N)C(=O)O)C(=O)O`, the viability change, negative = cytotoxic in experiment [2] is 6.19% [at 0.628 µM] (inactive); in experiment [7], 3.93% [at 0.29 µM] (inactive). In experiment [3], the activation was -7.2% [at 0.628 µM] (inactive). The activity change, negative = cytotoxicity in experiment [4] was 2.61% [at 0.628 µM] (inactive); in experiment [9] it was -20.1% [at 0.29 µM] (inactive). Besides, the activity, negative = cytotoxicity in experiment [5] was 0.408% [at 0.349 µM] (inactive). In addition, in experiment [6], the activity change, negative = inhibition is -16.9% [at 0.35 µM] (inactive).

`c1cc2c3c(c1)ccc1cccc(c13)C2`: the Potency in experiment [1] was 56.1 µM (active). For the same compound, the Potency entry in [3], in experiment [4], in [5], in [6] and in [7] was “inactive” throughout.

As to `O=C(c1ccccc1)c1cc(Cl)ccc1O`, the Potency entry in experiment [1], in [2], in [3], in experiment [4], in experiment [5] and in experiment [6] was “inactive” throughout. In addition, in experiment [8], the Potency entry was “inactive”.

As to `CCN1CCN(c2cc(-c3ccc(F)cc3)c3c(n2)CCCCCC3)CC1`, the Potency entry in experiment [1], in [2], in experiment [3] and in experiment [4] was “inactive” in each case. Moreover, the activity, negative = cytotoxicity in experiment [5] was -5.78% [at 19 µM] (inactive). Besides, the activity change, negative = inhibition in experiment [6] is -6.23% [at 19 µM] (inactive). Also, the viability change, negative = cytotoxic in experiment [7] is 3.9% [at 15.8 µM] (inactive). The activation in [10] was 6.74% [at 15.8 µM] (inactive). In experiment [9], the activity change, negative = cytotoxicity is -22.5% [at 15.8 µM] (inactive).

Consider `CNC(=S)NN`, for which the Potency is 5.49 µM (active) in experiment [1] and 27.3 µM (active) in [6]. Moreover, the Potency result in [3], in experiment [4], in experiment [5] and in experiment [7] was “inactive” throughout.

Turning to `c1cc(OCC2CO2)cc(OCC2CO2)c1` (stereo unspecified), the Potency entry in experiment [2], in experiment [3], in experiment [4], in [5] and in experiment [7] was “inactive” throughout. The Potency in experiment [6] was 48.2 µM (active); in experiment [9], 48.6 µM (active).

Consider `NC1(c2ccc(-c3nc4ccn5c(=O)[nH]nc5c4cc3-c3ccccc3)cc2)CCC1`, for which the Potency is 21.3 µM (active) in [2], 29.8 µM (active) in experiment [5], 0.596 µM (active) in [6] and 21.3 µM (active) in experiment [9]. For the same compound, the Potency entry in experiment [3] and in experiment [4] was “inactive” each time.

Turning to `CCN(CC)CCCN(c1ccccc1)C1Cc2ccccc2C1`, the Potency result in [3], in [4], in experiment [5] and in [7] was “inactive” each time.

On to `CN(Cc1cc(Br)cc(Br)c1N)C1CCCCC1`, for which the Potency in experiment [1] was 26.6 µM (active). Moreover, the Potency entry in experiment [2], in [3], in experiment [4], in experiment [5] and in experiment [6] was “inactive” throughout.

For `CC(=O)Oc1ccc(C2(c3ccc(OC(C)=O)cc3)C(=O)Nc3ccccc32)cc1`, the Potency result in experiment [1], in experiment [2], in experiment [3], in experiment [4], in experiment [5] and in experiment [6] was “inactive” each time. The Potency result in [8] and in experiment [9] was “inactive” in each case.

For `CC(C)N=C(N)/N=C(\N)Nc1ccc(Cl)cc1`, the Potency result in [1], in experiment [2], in experiment [3], in [4], in experiment [5] and in [7] was “inactive” throughout. Also, the Potency entry in experiment [10] and in experiment [9] was “inactive” in each case.

As for `CCCCCCCCCCCCCCCC`, the Potency result in experiment [1], in experiment [2], in experiment [3], in experiment [4], in experiment [5] and in experiment [7] was “inactive” in each case. For the same compound, the Potency result in experiment [10] and in experiment [9] was “inactive” throughout.

Regarding `CCN(CC)CCOC(=O)C1(C2CCCCC2)CCCCC1`, the Potency entry in experiment [1], in experiment [2], in experiment [3] and in experiment [4] was “inactive” throughout. For the same compound, the Potency in experiment [9] was 12 µM (active).

With `CCCCN(CCCC)CCC(O)c1cc2c(Cl)cc(Cl)cc2c2cc(C(F)(F)F)ccc12` (stereo unspecified), the Potency entry in experiment [1], in [3], in experiment [4] and in [7] was “inactive” throughout. Also, the values for the Potency in experiment [6] and in experiment [9] were 29.8 µM (active) and 23.9 µM (active), respectively.

On to `NC(=O)c1ccccc1N`, for which the Potency entry in experiment [1], in [2], in experiment [3], in [4], in [6] and in experiment [10] was “inactive” each time. In addition, in experiment [9], the Potency entry is “inactive”.

In the case of `CCOC(=O)N1CCC(=C2c3ccc(Cl)cc3CCc3cccnc32)CC1`, the Potency in experiment [1] is 54.9 µM (active) and inactive; in experiment [2], 38.9 µM (active) and inactive; in [6], 6.86 µM (active) and 21.1 µM (active); in [9], 54.9 µM (active) and inactive. Moreover, the Potency result in [3], in [4], in [7] and in [8] was “inactive” each time.

Regarding `Cc1ccc(N)cc1O`, the Potency result in experiment [3], in experiment [5] and in [6] was “inactive” throughout. In addition, in [7], the Potency is 38.9 µM (active).

For the compound `CCN(CC)CCNc1ccc(CO)c2sc3ccccc3c(=O)c12`, the Potency entry in [3], in experiment [4], in experiment [5], in experiment [7] and in [10] was “inactive” each time. Besides, the Potency in [9] is 6.01 µM (active).

Take `O=C1NC2CCCCN2C12CCN(CCCN1c3ccccc3CCc3ccc(Cl)cc31)CC2` (stereo unspecified): the Potency entry in experiment [1], in [3] and in experiment [4] was “inactive” in each case. Moreover, the Potency in experiment [2] was 23.9 µM (active); in experiment [6], 23.7 µM (active); in [9], 21.3 µM (active).

For the compound `[O]=[Zr]`, the Potency result in [1], in experiment [2], in experiment [3], in experiment [4], in [5] and in [7] was “inactive” throughout. Besides, the Potency result in experiment [10] and in [9] was “inactive” each time.

Turning to `CCCCOc1ccc(C(=O)CCN2CCCCC2)cc1`, the Potency result in experiment [2], in [3], in experiment [4], in experiment [7] and in experiment [10] was “inactive” each time. Further, in experiment [5], the Potency is 26.6 µM (active).

On to `Cc1cccc(C)c1NC(=O)CN1CCN(CCCC(c2ccc(F)cc2)c2ccc(F)cc2)CC1`, for which the Potency in experiment [1] is 29.8 µM (active); in experiment [2], 23.9 µM (active); in [6] it was 21.1 µM (active); in experiment [9] it was 21.3 µM (active). Besides, the Potency entry in experiment [3] and in [4] was “inactive” throughout.

`O=C(O)c1cccc(Cl)n1`: the Potency in experiment [1] was 24.5 µM (active). Besides, the Potency result in experiment [3], in experiment [4], in [5], in experiment [7], in [10] and in experiment [9] was “inactive” each time.

In the case of `CNC(=O)c1cc(Oc2ccc(NC(=O)Nc3ccc(Cl)c(C(F)(F)F)c3)cc2)ccn1`, the Potency in [1] was 23.7 µM (active); in experiment [2] it was 12 µM (active); in [6] it was 13.3 µM (active). The Potency entry in [3], in experiment [4] and in [7] was “inactive” each time.

Turning to `CC(C)=C1CC[C@@H](C)CC1=O`, the Potency result in experiment [1], in [2], in [3], in [5], in experiment [6] and in experiment [7] was “inactive” throughout. The Potency result in [10], in experiment [8] and in experiment [9] was “inactive” throughout.

With `CC(CN(C)C)CN1c2ccccc2CCc2ccccc21` (stereo unspecified), the Potency entry in experiment [2], in experiment [3], in [4] and in [5] was “inactive” throughout. Also, in experiment [9], the Potency was 9.52 µM (active).

For the compound `CNCC[C@H](Oc1cccc2ccccc12)c1cccs1`, the results for the Potency in experiment [1], in experiment [2] and in experiment [9] were 11.9 µM (active), 8.49 µM (active) and 23.9 µM (active), respectively. Besides, the Potency entry in experiment [3], in experiment [4], in [5] and in experiment [7] was “inactive” throughout.

(Values after PubChem BioAssay (Tox21).)
